The results in this text go back to ChEMBL document CHEMBL1961873, “Compounds: GSK PKIS; Assays: Nanosyn kinase panel” (2012).

In assay [1] the target is Calcium/calmodulin-dependent protein kinase type II subunit alpha (Homo sapiens) (UniProt Q9UQM7). Conditions: at 1 µM.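 Further: reported value is a mean percent inhibition of CAMK2A.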
In assay [2] the target is Calcium/calmodulin-dependent protein kinase type II subunit delta (Homo sapiens) (UniProt Q13557). Conditions: at 0.1 µM.
Assay [3] has the same target. Conditions: at 1 µM.
In assay [4] the target is T1, Calcium/calmodulin-dependent protein kinase type IV (Homo sapiens) (UniProt Q16566).
T1 sequence (whole entry): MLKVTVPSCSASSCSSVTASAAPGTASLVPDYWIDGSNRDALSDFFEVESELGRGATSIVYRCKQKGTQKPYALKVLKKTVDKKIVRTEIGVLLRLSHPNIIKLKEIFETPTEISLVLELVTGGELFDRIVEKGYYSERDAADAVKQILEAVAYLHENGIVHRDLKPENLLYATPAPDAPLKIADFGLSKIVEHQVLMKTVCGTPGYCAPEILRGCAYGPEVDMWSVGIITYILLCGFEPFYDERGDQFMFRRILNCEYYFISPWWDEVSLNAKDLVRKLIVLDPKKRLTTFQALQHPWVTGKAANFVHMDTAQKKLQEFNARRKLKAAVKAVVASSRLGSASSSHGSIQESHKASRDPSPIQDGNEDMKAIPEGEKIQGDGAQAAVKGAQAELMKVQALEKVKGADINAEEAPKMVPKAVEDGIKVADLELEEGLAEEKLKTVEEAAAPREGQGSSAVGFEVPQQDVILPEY
Conditions: at 0.1 µM.

The target of assay [5] is T1, Calcium/calmodulin-dependent protein kinase type IV (Homo sapiens). Conditions: at 1 µM.
Assay [6] deals with T2, Serine/threonine-protein kinase Chk1 (Homo sapiens) (UniProt O14757).
T2 sequence (whole entry): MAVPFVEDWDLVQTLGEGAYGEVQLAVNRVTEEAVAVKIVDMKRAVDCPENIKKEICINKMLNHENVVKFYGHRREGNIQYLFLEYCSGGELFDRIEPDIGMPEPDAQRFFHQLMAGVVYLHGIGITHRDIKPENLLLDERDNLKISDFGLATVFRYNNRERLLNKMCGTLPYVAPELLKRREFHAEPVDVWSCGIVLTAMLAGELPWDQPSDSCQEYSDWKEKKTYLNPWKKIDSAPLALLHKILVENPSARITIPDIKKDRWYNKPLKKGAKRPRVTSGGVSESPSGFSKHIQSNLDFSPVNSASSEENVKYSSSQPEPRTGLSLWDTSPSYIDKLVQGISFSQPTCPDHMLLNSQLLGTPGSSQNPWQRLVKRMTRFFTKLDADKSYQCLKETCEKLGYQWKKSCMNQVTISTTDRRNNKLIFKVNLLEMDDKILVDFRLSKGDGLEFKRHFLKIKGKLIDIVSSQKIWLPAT
Conditions: at 0.1 µM.

Assay [7] deals with T2, Serine/threonine-protein kinase Chk1 (Homo sapiens). Conditions: at 1 µM.
In assay [8] the target is Serine/threonine-protein kinase Chk2 (Homo sapiens) (UniProt O96017). Conditions: at 0.1 µM.
Assay [9] has the same target. Conditions: at 1 µM.
Assay [10] deals with Death-associated protein kinase 1 (Homo sapiens) (UniProt P53355). Conditions: at 0.1 µM.

SMILES strings stand for the structures. Several values for one entry are separate records, joined by “and”; a condition that tells them apart may be missing. Equal values may be shown once.

Sequence of Calcium/calmodulin-dependent protein kinase type II subunit alpha (Homo sapiens) (Q9UQM7 whole entry): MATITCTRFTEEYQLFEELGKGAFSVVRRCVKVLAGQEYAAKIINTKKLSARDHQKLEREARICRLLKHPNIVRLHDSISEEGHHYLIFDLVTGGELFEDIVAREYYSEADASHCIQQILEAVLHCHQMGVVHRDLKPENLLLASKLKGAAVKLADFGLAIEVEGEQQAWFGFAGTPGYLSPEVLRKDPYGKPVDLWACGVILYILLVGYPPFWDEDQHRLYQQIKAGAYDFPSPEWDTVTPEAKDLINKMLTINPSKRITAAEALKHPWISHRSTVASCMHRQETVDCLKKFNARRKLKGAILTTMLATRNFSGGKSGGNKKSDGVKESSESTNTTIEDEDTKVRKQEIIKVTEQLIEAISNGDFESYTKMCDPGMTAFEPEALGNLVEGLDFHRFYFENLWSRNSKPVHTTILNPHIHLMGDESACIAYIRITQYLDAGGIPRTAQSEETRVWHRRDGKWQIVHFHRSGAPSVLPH
Sequence of Death-associated protein kinase 1 (Homo sapiens) (P53355 whole entry, looked up): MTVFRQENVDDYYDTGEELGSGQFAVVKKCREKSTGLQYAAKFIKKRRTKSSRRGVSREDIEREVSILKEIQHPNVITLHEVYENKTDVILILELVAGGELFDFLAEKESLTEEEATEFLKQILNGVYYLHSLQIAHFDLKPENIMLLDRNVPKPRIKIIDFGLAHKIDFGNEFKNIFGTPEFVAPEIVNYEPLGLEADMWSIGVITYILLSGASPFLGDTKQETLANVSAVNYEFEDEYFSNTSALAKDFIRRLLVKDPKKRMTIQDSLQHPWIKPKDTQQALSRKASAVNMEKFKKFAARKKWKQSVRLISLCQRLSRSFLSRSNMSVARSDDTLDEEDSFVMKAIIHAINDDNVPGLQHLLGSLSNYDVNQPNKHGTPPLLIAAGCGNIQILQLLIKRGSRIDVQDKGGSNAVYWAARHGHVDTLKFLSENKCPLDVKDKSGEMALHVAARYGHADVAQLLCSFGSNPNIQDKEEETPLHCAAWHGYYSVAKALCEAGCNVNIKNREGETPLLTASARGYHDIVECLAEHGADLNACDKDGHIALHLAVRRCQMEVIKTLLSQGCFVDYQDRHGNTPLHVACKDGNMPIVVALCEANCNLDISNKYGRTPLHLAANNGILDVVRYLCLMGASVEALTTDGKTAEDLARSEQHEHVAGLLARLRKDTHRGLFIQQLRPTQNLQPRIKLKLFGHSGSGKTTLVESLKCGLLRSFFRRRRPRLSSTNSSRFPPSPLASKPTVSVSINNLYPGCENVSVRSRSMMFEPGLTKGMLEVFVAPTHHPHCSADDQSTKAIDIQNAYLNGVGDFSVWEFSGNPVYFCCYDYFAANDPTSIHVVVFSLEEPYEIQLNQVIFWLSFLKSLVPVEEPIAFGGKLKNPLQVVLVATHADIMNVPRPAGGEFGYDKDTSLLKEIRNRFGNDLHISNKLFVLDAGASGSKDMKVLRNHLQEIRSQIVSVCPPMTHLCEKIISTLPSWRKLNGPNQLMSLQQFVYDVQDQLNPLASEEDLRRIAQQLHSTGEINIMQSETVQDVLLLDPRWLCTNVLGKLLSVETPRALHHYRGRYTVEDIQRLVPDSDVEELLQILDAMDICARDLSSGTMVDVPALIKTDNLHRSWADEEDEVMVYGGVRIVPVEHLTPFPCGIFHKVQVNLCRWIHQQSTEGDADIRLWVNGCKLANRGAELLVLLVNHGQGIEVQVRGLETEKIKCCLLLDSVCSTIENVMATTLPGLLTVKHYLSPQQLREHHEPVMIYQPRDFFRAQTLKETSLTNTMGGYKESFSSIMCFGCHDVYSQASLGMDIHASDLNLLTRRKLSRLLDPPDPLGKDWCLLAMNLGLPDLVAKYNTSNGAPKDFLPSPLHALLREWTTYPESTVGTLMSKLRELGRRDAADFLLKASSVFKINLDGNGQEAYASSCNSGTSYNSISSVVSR
Sequence of Serine/threonine-protein kinase Chk2 (Homo sapiens) (O96017 whole entry): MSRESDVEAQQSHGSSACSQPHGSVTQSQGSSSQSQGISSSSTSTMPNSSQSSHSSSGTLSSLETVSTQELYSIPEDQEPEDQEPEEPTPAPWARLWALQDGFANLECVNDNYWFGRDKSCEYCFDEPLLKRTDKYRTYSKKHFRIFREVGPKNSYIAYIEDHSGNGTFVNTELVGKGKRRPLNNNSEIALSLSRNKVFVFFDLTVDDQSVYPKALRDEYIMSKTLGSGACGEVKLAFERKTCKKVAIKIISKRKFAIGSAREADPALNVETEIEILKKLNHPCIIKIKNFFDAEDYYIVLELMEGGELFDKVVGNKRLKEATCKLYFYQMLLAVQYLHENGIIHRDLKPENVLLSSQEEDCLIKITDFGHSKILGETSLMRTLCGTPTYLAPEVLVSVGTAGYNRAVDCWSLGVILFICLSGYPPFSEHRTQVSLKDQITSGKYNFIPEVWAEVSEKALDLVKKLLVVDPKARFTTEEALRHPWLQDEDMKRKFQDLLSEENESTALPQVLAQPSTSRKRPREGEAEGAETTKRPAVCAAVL
Sequence of Calcium/calmodulin-dependent protein kinase type II subunit delta (Homo sapiens) (Q13557 whole entry): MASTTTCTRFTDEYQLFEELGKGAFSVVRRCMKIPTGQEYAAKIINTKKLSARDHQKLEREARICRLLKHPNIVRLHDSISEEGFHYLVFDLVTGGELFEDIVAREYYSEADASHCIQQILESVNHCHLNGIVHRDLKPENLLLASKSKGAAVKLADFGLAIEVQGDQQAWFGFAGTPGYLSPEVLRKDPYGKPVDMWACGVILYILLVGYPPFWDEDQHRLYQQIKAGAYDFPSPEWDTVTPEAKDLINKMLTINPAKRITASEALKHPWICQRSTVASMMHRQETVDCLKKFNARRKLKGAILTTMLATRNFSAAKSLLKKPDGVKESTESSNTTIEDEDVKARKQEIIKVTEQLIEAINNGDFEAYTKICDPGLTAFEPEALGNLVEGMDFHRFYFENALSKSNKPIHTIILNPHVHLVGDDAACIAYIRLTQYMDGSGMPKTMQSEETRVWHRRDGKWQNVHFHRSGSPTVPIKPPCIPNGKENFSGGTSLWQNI

The inhibition is the relative decrease from the control value, in per cent. As for `CCCNc1cccc(-n2ncc3c(N/N=C/c4ccncc4)ncnc32)c1`, the inhibition is 3.36% in assay [1]; 1.11% in [2]; 1.17% in assay [3]; -2.8% in assay [4]; -3.1% in assay [5]; -4.03% in [6]. The inhibition in assay [7] is -5.65%; in [8], -4.06%; in [9], 0.34%; in assay [10], -6.43%.
Take `CN(c1ccc(NC(=O)NCCN2CCOCC2)cc1)c1ccnc(Nc2ccc(CS(C)(=O)=O)cc2)n1`: the inhibition was 1.11% in [1]; 1.06% in assay [2]; 3.97% in assay [3]; -3.18% in [4]; -5.39% in [5]; 4.02% in assay [6]. Further, the inhibition amounted to 3.14% in assay [7], 2.01% in assay [8], 6.85% in assay [9] and 4.05% in assay [10].
With `O=C(O[C@H]1CN[C@H](C#Cc2cc3ncnc(Nc4ccc5c(ccn5Cc5cc(F)ccc5F)c4)c3s2)C1)N1CCOCC1`, the inhibition is 3.57% in assay [1]; 4.06% in assay [2]; 3.62% in [3]; 0.33% in assay [4]; 1.34% in [5]; -1.01% in assay [6]. Moreover, the inhibition was -1.69% in assay [7], -0.02% in assay [8], 6.4% in assay [9] and -3.56% in assay [10].
On to `Cc1nnc(-c2cccc(-c3ccc(C(=O)NCC4CC4)cc3)c2)o1`, for which the inhibition in [1] was 3.99%; in assay [2] it was 3.26%; in [3], 6.04%; in assay [4], -2.72%; in assay [5] it was -2.97%; in [6], 4.9%. Further, the inhibition in assay [7] turned out to be 5.14%; in assay [8] it was 3.86%; in [9], 4.86%; in assay [10] it was 5.32%.
As for `CC1=C(C(=O)Nc2ccc3[nH]ncc3c2)C(c2ccc(F)cc2)N=C(c2ccc(C(F)(F)F)nc2)N1` (stereo not given), the inhibition in assay [1] came out at 2.04%; in assay [2] it was 0.67%; in assay [3] it was 3.6%; in assay [4], 0.82%; in assay [5], 1.17%; in assay [6], 0.19%. Further, the inhibition in [7] worked out at 3.03%; in [8] it was 1.5%; in assay [9] it was 2.24%; in assay [10] it was 0.86%.
In the case of `CCS(=O)(=O)c1ccc(OC)c(Nc2ncc(-c3cccc(C(C)=O)c3)o2)c1`, the inhibition in [1] is 1.16%; in [2] it was 1.73%; in assay [3], 3.23%; in [4], -3%; in assay [5], -5.43%; in assay [6], -0.75%. Also, the inhibition was -1.38% in [7], 1.62% in [8], 3.67% in assay [9] and 2.47% in assay [10].
As to `COc1cc(N2CCN(C(C)C)CC2)ccc1Nc1nc(Nc2cccc3ncccc23)c2cc[nH]c2n1`, the inhibition in assay [1] is 1.11%; in assay [2], -0.04%; in assay [3] it was 9.94%; in assay [4] it was 1.22%; in assay [5], 4.44%; in assay [6] it was 0.3%. Further, the inhibition in assay [7] was 1.78%; in [8], -0.49%; in assay [9] it was 4.32%; in [10], -1.26%.
Consider `COc1ccc2ncn(-c3cc(O[C@H](C)c4ccccc4C(F)(F)F)c(C(N)=O)s3)c2c1`, for which the inhibition in assay [1] is 0.95%; in assay [2] it was -0.5%; in assay [3] it was 5.44%; in assay [4] it was 1.4%; in assay [5], 3.11%; in assay [6], 1.46%. In addition, the inhibition is 0.47% in assay [7], -1.28% in assay [8], -0.25% in [9] and -0.67% in assay [10].
For `Cc1c2ccc(N(C)c3ccnc(Nc4cccc(S(N)(=O)=O)c4)n3)cc2nn1C`, the inhibition worked out at 4.44% in assay [1]; 4.36% in [2]; 5.37% in assay [3]; 0.12% in [4]; 0.2% in [5]; 3.06% in [6]. Besides, the inhibition in [7] worked out at 4.57%; in [8] it was 3.17%; in [9] it was 7.22%; in assay [10], 2.95%.
On to `CC(C)c1ccc(-c2cc(-c3c[nH]nc3-c3ccccn3)ccn2)cc1`, for which the inhibition in assay [1] is -0.49%; in [2] it was -0.8%; in assay [3] it was 1.63%; in assay [4] it was 0.73%; in [5], 1.62%; in assay [6], -0.13%. Moreover, the inhibition in assay [7] is 1.92%; in assay [8] it was 0.27%; in [9], 0.77%; in [10] it was 0.1%.
With `Nc1nccc(-c2c(-c3ccc(F)cc3)ncn2C2CCNCC2)n1`, the inhibition is -5.1% and -1.06% in assay [1]; -3.9% and -0.18% in assay [2]; 1.49% and 0.43% in assay [3]; 0% and 0.8% in assay [4]; -2.13% and 0% in [5]; -2.55% and 0.68% in assay [6]. The inhibition in assay [7] was -3.32% and -2.24%; in [8], -2.81% and -0.53%; in assay [9], -2.65% and -0.65%; in assay [10], -2.18% and -0.72%.
